High-throughput results (PubChem BioAssay)
POLH inh: blocks human DNA polymerase eta activity; Q9Y253; recombinant Pol eta, fluorescent DNA replication assay; Potency, µM (titrated, usually from 114 µM), hits mostly inhibitors; 390,000 tested, 1.2% active; AID 588591
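Pol eta at 10 nM preincubated with compounds 15 min at room temperature; reaction started with fluorescent substrate (50 nM final) and read kinetically at 0 and 10 min.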
POLK inh: blocks human DNA polymerase kappa activity; Potency, µM (top dose mostly 107 µM), actives largely listed as inhibitors; 400,000 tested, 0.53% active; purified Pol kappa, fluorescent DNA synthesis assay, 10 min; Q9UBT6
Target sequence (Q9UBT6 whole entry, looked up): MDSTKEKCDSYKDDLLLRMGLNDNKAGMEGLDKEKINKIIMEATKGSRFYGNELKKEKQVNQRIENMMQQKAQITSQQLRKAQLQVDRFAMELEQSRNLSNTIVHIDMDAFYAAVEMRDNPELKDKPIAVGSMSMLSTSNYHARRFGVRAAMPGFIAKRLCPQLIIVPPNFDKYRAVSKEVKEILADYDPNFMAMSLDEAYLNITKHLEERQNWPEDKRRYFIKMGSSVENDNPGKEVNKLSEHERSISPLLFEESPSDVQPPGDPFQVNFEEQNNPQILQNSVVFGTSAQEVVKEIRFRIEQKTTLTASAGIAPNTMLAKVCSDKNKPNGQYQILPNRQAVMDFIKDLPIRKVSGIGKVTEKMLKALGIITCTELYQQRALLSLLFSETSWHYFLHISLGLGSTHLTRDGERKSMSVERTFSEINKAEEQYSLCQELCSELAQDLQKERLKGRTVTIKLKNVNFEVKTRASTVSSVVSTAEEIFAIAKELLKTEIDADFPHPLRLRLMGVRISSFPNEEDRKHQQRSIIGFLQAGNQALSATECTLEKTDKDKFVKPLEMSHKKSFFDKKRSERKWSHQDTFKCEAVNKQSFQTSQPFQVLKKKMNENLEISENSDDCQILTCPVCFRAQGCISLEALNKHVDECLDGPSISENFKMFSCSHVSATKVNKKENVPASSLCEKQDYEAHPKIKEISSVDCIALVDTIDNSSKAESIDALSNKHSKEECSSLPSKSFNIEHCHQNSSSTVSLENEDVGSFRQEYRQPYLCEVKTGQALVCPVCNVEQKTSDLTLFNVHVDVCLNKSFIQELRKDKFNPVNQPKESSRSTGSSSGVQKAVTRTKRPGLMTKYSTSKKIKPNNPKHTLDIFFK
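Here, compound and 10 nM enzyme are combined for 15 min at room temperature; adding 50 nM substrate (final) starts DNA synthesis, tracked by fluorescence at 0 and 10 min against buffer-only wells.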
PI5P4Ka inh: PI5P4K alpha (human) kinase inhibition | max response, % | 330,000 tested, 1.2% active | P48426 | PI5P4Kalpha enzyme, ADP-Glo luminescence, 60 min; hits give low values; active means max response of -50% or lower; inconclusive means between -30% and -50%; inactive means -30% or higher; further: value at the top dose of about 77 µM
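Reactions run in 0.038 M HEPES pH 7.4, 0.28 mM EGTA, 0.1% CHAPS and 5% DMSO, with PI5P4Kalpha, substrate, compound and 5 microM ATP final, one hour at room temperature. Readout is ADP-Glo luminescence.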
WRN inhibitor: blocks human WRN helicase; Q14191; WRN helicase unwinding, fluorescent forked duplex, kinetic; Potency, µM (series often up to 114 µM), most hits filed as inhibitors; 360,000 tested, 0.46% active; AID 651768; further: nearly all actives have a fitted effect of over 55% in size
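Kinetic red-fluorescence monitoring (525/598 nm) tracks WRN helicase activity after 100 nM fluorophore-quencher forked duplex and 2 mM ATP are added to 20 nM enzyme pretreated 15 min at room temperature with compound.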
Pol beta inh: blocks human DNA polymerase beta activity; AID 485314; Pol beta primer extension/strand displacement, fluorescence kinetic; 340,000 tested, 1.3% active; P06746; Potency, µM (top dose mostly 114 µM), most hits filed as inhibitors
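Human Pol beta at 10 nM; strand-displacement substrate 50 nM final. Compound exposure 15 min at room temperature before start, reaction 10 min at room temperature.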
POLI inh: DNA polymerase iota (human) inhibition; Q9UNA4; Pol iota fluorescent replication assay, 10 min; Potency, µM (doses to about 115 µM), most hits filed as inhibitors; 390,000 tested, 1% active
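Pol iota at 10 nM preincubated 15 min with compounds at room temperature; reaction started with fluorescent substrate, 50 nM final. Fluorescence read kinetically at 0 and 10 min; buffer-only wells as negative control.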
TbPGK inh: blocks T. brucei phosphoglycerate kinase. 500 tested, 79% active. Potency, µM (titrated, usually from 57.5 µM), most hits filed as inhibitors. shares compounds with POLK inh. TbPGK coupled GAPDH assay, Kinase-Glo luminescence. AID 686980; further: nearly all actives have a fitted effect of over 65% in size
Pol iota confirm: Human Pol iota inhibitor confirmatory assay; shares compounds with POLK inh; Pol iota primer extension, TAMRA/BHQ fluorescence; Potency, µM, actives largely listed as inhibitors; 1,500 tested, 77% active; AID 720496
Numbers stand for hits; - = inactive; ? = inconclusive; . = not tested or not shown; [ ] = dose if it differs, or a comment. Hits are enriched below; roughly 2.8% of the tested compounds scored in any of these assays. Unless noted, the call rests on the fitted dose curve; in most records, active means well fitted curve in the direction sought with a large enough effect; inconclusive means small, poorly fitted or top-dose-only effect, or another doubt; inactive means no such curve, though single readings can be large; an effect the other way counts as inactive or inconclusive.

SMILES	POLH inh	POLK inh	PI5P4Ka inh	WRN inhibitor	Pol beta inh	POLI inh	TbPGK inh	others
O=C(NC1=C(Nc2ccc(Cl)cc2)C(=O)c2ccccc2C1=O)c1ccccc1	-	-	?	-	?	-	.
c1ccc(-c2noc(-c3ccncc3)n2)nc1	-	-	.	-	-	-	18.3µM
COc1cccc(C2C(C(=O)Nc3nc4ccccc4s3)=C(C)NC3=C2C(=O)CC(C)(C)C3)c1OC (stereo not drawn)	-	-	-	-	-	-	.
O=C(COc1ccccc1)NN1C(=O)CSC1=S	-	-	-	-	-	-	.
CCCCNc1cc(NC2CCCCC2)c2c3c(onc13)-c1ccccc1C2=O	70.8µM	-	.	.	?	?	.	Pol iota confirm=59.7
COc1cc(SC#N)ccc1N=Cc1c(C)[nH]n(-c2ccc(C)cc2C)c1=O	-	-	-	?	-	?	.
COc1ccc(Cn2c(-c3ccccc3)nc3c(c(=O)c4ccccc4n3C)c2=O)cc1	?	-	-	?	-	-	.	Pol iota confirm=42.3
Cc1cccc(OCC(=O)Nc2cc(C)c(O)c(-c3nc4ccccc4o3)c2)c1	.	-	.	.	.	-	.
COc1cccc(CNCCSc2nnnn2C)c1OCc1ccc(Cl)cc1Cl	-	-	.	.	-	-	-
CSc1nc2ccc(S(=O)(=O)N3CCOCC3)cc2s1	-	-	.	-	-	-	.
N/C(=N\OC(=O)c1ccccc1Cl)c1ccccn1	-	-	.	-	-	-	16µM
COc1ccc(CCNC(=O)c2ccc(F)c(S(=O)(=O)N3CCCCC3)c2)cc1	-	.	-	-	.	.	.
Oc1ccc(CCNc2c3ccccc3nc3ccccc23)cc1O	?	?	-	50.1µM	7.08µM	39.8µM	.	Pol iota confirm=75.2
CCCOC(=O)CSC1=C(C#N)C(c2ccccc2OCC)C(C#N)C(=O)N1 (stereo not drawn)	-	-	-	-	?	?	.
O=C(Nc1ccc(C(=O)N2CCCC2)cc1)c1ccccc1F	-	-	.	-	-	-	20.6µM
O=C(Nc1ccc(F)cc1)C(c1cc2ccccc2o1)N1CCN(C(=O)c2ccco2)CC1 (stereo not drawn)	.	.	-	-	.	.	.
C=CCNc1nc(NC2CCN(C)CC2)c2cc(OC)c(OC)cc2n1	.	-	.	.	.	-	.
CCOc1ccc(C(=O)Nc2cccc(C(=O)O)c2)cc1Cl	-	-	-	-	-	-	.
COc1ccc(C(=O)NNC(=O)c2ccccn2)cc1	-	-	-57	-	-	-	5.2µM
O=C(O)C1OC(Oc2cc3oc(-c4ccccc4)cc(=O)c3c(O)c2O)C(O)C(O)C1O (stereo not drawn)	-	79.4µM	-	-	50.1µM	10µM	.	Pol iota confirm=21.2
C=CCn1c(SCC(=O)Nc2sc3c(c2C#N)CCC3)nnc1C1COc2ccccc2O1 (stereo not drawn)	?	-	?	-	?	?	.
O=C(NNC(=O)c1cc2cc3ccccc3nc2s1)c1cccc(Cl)c1	?	79µM	?	?	1.4µM	?	.	Pol iota confirm=?
CCCCOc1ccccc1C(=O)N(Cc1ccc(C)o1)C1CCS(=O)(=O)C1 (stereo not drawn)	-	-	-	-	-	-	.
COc1cc(/C=N/n2c(-c3ccccc3)n[nH]c2=S)cc(OC)c1O	-	-	-	-	-	-	.
O=C(OCCC12CC3CC(CC(C3)C1)C2)c1ccc(NCc2cc(O)ccc2O)cc1	?	79.4µM	-59.1	?	.	79.4µM	16.3µM
SMILES	POLH inh	POLK inh	PI5P4Ka inh	WRN inhibitor	Pol beta inh	POLI inh	TbPGK inh	others
O=Cc1cn(-c2ccccc2)nc1-c1cc2cc(O)ccc2oc1=O	?	?	.	?	56µM	22µM	.	Pol iota confirm=?
Cc1[nH]cnc1C(=O)N/N=C/c1c(Cl)cccc1Cl	-	-	?	-	-	-	11.6µM
COc1cc(NC(=O)c2cnc3c(-c4ccc(F)cc4)c(C)nn3c2C)cc(OC)c1	-	?	.	.	-	-	.
O=c1c(=O)n(O)c2ccccc2n1O	-	-	.	-	-	-	.	Pol iota confirm=?
c1ccc(-c2noc(-c3ccc4c(c3)OCO4)n2)nc1	-	-	.	-	?	-	5.8µM
CNC(=O)C1CCC(Cn2c(=O)c3sccc3n(CC(=O)N3CCC(C)CC3)c2=O)CC1 (stereo not drawn)	-	-	.	.	-	-	-
COc1ccc(NC(=O)c2cc3c(=O)n(C)c4ccccc4c3s2)cc1OC	?	-	-	-[11.6 µM]	?	-	.	Pol iota confirm=29.9
CCOc1cc(/C=C2\NC(=S)N(C)C2=O)ccc1OCc1ccc(C(=O)O)cc1	?	-	-	-	-	-	.
CCOc1ccc(S(=O)(=O)NCCc2sc3nc(-c4ccc(F)cc4)nn3c2C)cc1	-	-	.	.	-	-	.
Nc1ccc(/C=C/c2ccnc3ccccc23)cc1	.	-	.	.	.	-	.
C[C@@H]1O[C@@H](Oc2c(-c3cc(O)c(O)c(O)c3)oc3cc(O)cc(O)c3c2=O)[C@H](O)[C@H](O)[C@H]1O	?	1.68µM	?	-	?	50.1µM	.	Pol iota confirm=?
CCOc1ccc(NS(=O)(=O)c2ccc3[nH]cc(C(=O)N4CCCCCC4)c(=O)c3c2)cc1	-	-	.	.	?	?	.
Cc1ccc(NC(=O)c2sccc2C)nc1	-	-	-	-	-	-	13µM
Fc1cc(F)c2nc(Nc3nc4cc5c(cc4s3)OCO5)sc2c1	2.82µM	?	-	28.2µM	?	?	.	Pol iota confirm=?
COc1ccccc1-c1cc(C(=O)Nc2sc3c(c2C#N)CCC(C)C3)c2ccccc2n1 (stereo not drawn)	-	-	-	-	-	-	.
Cc1cccc(C(=O)NC(=S)Nc2cccc3nc(C)ccc23)c1	?	-	-	-	25.1µM	31.6µM	.	Pol iota confirm=?
NC(=S)N/N=C/c1cccc(O)c1O	-	?	-	-	-	79µM	.	Pol iota confirm=67
COc1ccc(-n2nnc3c(=O)n(CC(=O)Nc4ccc5c(c4)OCCO5)cnc32)cc1OC	25µM	-	-	-[11.6 µM]	?	-	.	Pol iota confirm=67
c1ccc(-c2nnc3oc(-c4cccs4)nn23)cc1	-	.	-	-	.	.	.
O=C(CCn1c(=O)c2cccn2c2cccnc21)N1CCN(c2ccc(F)cc2)CC1	-	-	.	.	-	-	.
COc1cccc(N2CCN(S(=O)(=O)c3cn(C)c(C)n3)CC2)c1	-	-	.	.	-	-	.
CCOC(=O)CSc1nc2c(sc(=S)n2-c2ccccc2OC)c(=O)n1-c1ccccc1OC	-	-	-	-	-	-	.
O=C(Nc1cccc(C(=O)O)c1)/C(=C\c1ccco1)NC(=O)c1ccccc1	?	-	?	-	-	?	.
O=C(CNC(=O)C1CCCCC1)OCC(=O)c1ccc(-c2ccccc2)cc1	.	-	.	.	.	-	.
Cc1ccccc1N=CC1=C(O)c2ccccc2C1=O	-	-	-	-	-	-	10.3µM
C/C(=N\NC(=O)c1cccc([N+](=O)[O-])c1)c1ccco1	-	-	-	-	-	?	.
Cc1ccc(S(=O)(=O)C(CNC(=O)COc2ccccc2)c2cccs2)cc1 (stereo not drawn)	-	-	.	.	12.6µM	-	?
